{
  "source": "PubChem BioAssay (Tox21)",
  "note": "A number with no mark means an inactive call. The source made the active and inactive calls. The call rests on the fitted dose curve; in most records, active means well fitted curve in the direction sought with a large enough effect in the repeat runs; inconclusive means weak or mixed curves; inactive means flat fitted curve, though single readings scatter. On the % scale 0 is the no-effect control and ±100 the full control effect; potency means the concentration at half of the fitted maximal effect; tags describe the fitted curve by direction and shape or compound fluorescence and quenching.",
  "data": [
    {"assay": "qHTS assay to test for compound auto fluorescence at 460 nm (blue) in HEK293 cells (AID 720678)", "details": "blue autofluorescence 405/460 nm; series mostly up to 91.3 µM; fluorescence, % of triamterene: at the top concentration", "excerpt": "National Center for Advancing Translational Sciences [NCATS]\nNIH Chemical Genomics Center [NCGC]\nU.S. Environmental Protection Agency [EPA]\nNational Institutes of Environmental Health Sciences [NIEHS]\nNational Toxicology Program [NTP]\nU.S. Food and Drug Administration [FDA]\nCompound auto fluorescence often interferes with screening of the compound library against various biological targets and signaling pathways. Some of these compounds may have fluorophoric properties. Such properties may interfere with the assay outputs resulting in false positives and/or negatives. To decrease such complications and ensure the compound activities are relevant in terms of biological response, the Tox21 10K compound library was screened for auto fluorescence.\nFrom the fluorophores used as reporter signals in our screening assays, the auto fluorescence equivalencies of compounds against three fluorophores have been evaluated: Triamterene, Fluorescein and Rose Bengal sodium for blue, green and red fluorescence, respectively. The fluorescence intensities were measured using Excitation/Emission wavelengths at 405/460nm, 485/535nm and 540/590nm for blue, green and red labels, respectively. This assay includes the blue fluorescence data.\nTox21 Assay Protocol Summary:\n2,000 HEK293 cells in 5 uL of culture medium containing 10% dialyzed FBS per well were dispensed into black wall/clear bottom 1536-well plates using a Multidrop Combi Dispenser (Thermo Scientific). The assay plates were incubated for 4-5 hr at 37C to allow cell attachment to the well bottom, followed by the transfer of 23 nL compound or DMSO vehicle by a pintool work station (Kalypsys, San Diego, CA). After the assay plates were incubated overnight at 37C and 5% CO2, fluorescence intensities in the assay plates were measured by an Envision (PerkinElmer, Shelton, CT) plate reader using three labels for measuring blue, green and red fluorescence at […] 460, 535 and 590nm respectively.", "values": [
      {"smiles": "SCCCCCCCCS", "fluorescence, % of triamterene": "-0.0302%"},
      {"smiles": "S=C(SSSSSSC(=S)N1CCCCC1)N1CCCCC1", "fluorescence, % of triamterene": "0.0298% [at 18.6 µM]"},
      {"smiles": "CC(=O)Oc1ccc(C2(c3ccc(OC(C)=O)cc3)Oc3ccccc3NC2=O)cc1", "fluorescence, % of triamterene": "-0.0701% [at 46 µM]"},
      {"smiles": "CC=O", "fluorescence, % of triamterene": "-0.0616% [at 95.7 µM]"},
      {"smiles": "CCCCCCCCCC(=O)N(C)C", "fluorescence, % of triamterene": "0.0168% [at 95.7 µM]"},
      {"smiles": "CC(C)(c1cc(Br)c(OCCO)c(Br)c1)c1cc(Br)c(OCCO)c(Br)c1", "fluorescence, % of triamterene": "0.0588%"},
      {"smiles": "CCN(CC)CCOC(=O)C1(C2CCCCC2)CCCCC1", "fluorescence, % of triamterene": "0.105% [at 46 µM]"},
      {"smiles": "CCOC(=O)N1CCC(=C2c3ccc(Cl)cc3CCc3cccnc32)CC1", "Potency": "inactive"},
      {"smiles": "COC(=O)C1=C(C)NC(C)=C(C(=O)OCCCN2CCC(c3ccccc3)(c3ccccc3)CC2)C1c1cccc([N+](=O)[O-])c1", "note": "(stereo not given)", "fluorescence, % of triamterene": "-0.0892% [at 46 µM]"},
      {"smiles": "O=C(Nc1ccc(Cl)c(Cl)c1)c1cc(Cl)cc(Cl)c1O", "fluorescence, % of triamterene": "2.5%"},
      {"smiles": "Nc1cc(Cl)c([N+](=O)[O-])cc1O", "fluorescence, % of triamterene": "-0.516%"},
      {"smiles": "O=C1c2c(O)ccc([N+](=O)[O-])c2C(=O)c2c([N+](=O)[O-])ccc(O)c21", "fluorescence, % of triamterene": "0.0623%"},
      {"smiles": "Clc1ccc(C(Cn2ccnc2)OCc2c(Cl)cccc2Cl)c(Cl)c1", "note": "(stereo not given)", "fluorescence, % of triamterene": "-0.277% [at 18.6 µM]"},
      {"smiles": "CCCCOC(=O)C(C)CC", "note": "(stereo not given)", "fluorescence, % of triamterene": "0.0488%"},
      {"smiles": "Oc1ccc(-c2ccccc2)c(Cl)c1", "fluorescence, % of triamterene": "-0.0104%"},
      {"smiles": "COC(=O)[C@]1(C)CCC[C@@]2(C)[C@H]1CC=C1C=C(C(C)C)CC[C@@H]12", "fluorescence, % of triamterene": "0.14%"},
      {"smiles": "CC(C)(c1cc(Br)c(O)c(Br)c1)c1cc(Br)c(O)c(Br)c1", "Potency": "inactive"},
      {"smiles": "CCN(CC)CCNc1ccc(CO)c2sc3ccccc3c(=O)c12", "fluorescence, % of triamterene": "-0.0931% [at 46 µM]"},
      {"smiles": "NC(=O)C(=O)N/N=C/c1ccc([N+](=O)[O-])o1", "fluorescence, % of triamterene": "0.265% [at 46 µM]"},
      {"smiles": "C[n+]1c2cc(N)ccc2cc2ccc(N)cc21", "note": "(tested in a mixture with another compound)", "Potency": "12.6 µM [fluorescent] (active)"},
      {"smiles": "O=Nc1ccc(NO)cc1", "fluorescence, % of triamterene": "-0.151% [at 95.7 µM]"},
      {"smiles": "CCC(C)c1cc([N+](=O)[O-])cc([N+](=O)[O-])c1OC(=O)OC(C)C", "note": "(stereo not given)", "fluorescence, % of triamterene": "0.885%"},
      {"smiles": "Oc1ccc(-c2ccc(O)cc2)cc1", "fluorescence, % of triamterene": "0.0391%"},
      {"smiles": "Cc1cn[nH]c1", "fluorescence, % of triamterene": "-0.0498% [at 46 µM]"},
      {"smiles": "CCN(CC)CCCN(c1ccccc1)C1Cc2ccccc2C1", "fluorescence, % of triamterene": "-0.0299% [at 46 µM]"},
      {"smiles": "CC(CN(C)C)CN1c2ccccc2CCc2ccccc21", "note": "(stereo not given)", "fluorescence, % of triamterene": "-0.0464% [at 18.6 µM]"},
      {"smiles": "CSc1c(Cl)c(Cl)c(Cl)c(Cl)c1Cl", "fluorescence, % of triamterene": "0.0732%"},
      {"smiles": "CC(C)OC(=O)c1cc(C(=O)OC(C)C)cc([N+](=O)[O-])c1", "fluorescence, % of triamterene": "-0.285% [at 95.7 µM]"},
      {"smiles": "COC(=O)CC(C)CCC=C(C)C", "note": "(stereo not given)", "fluorescence, % of triamterene": "0.022%"},
      {"smiles": "CC(C)c1cccc(C(C)C)c1N1C(=O)c2ccc(O)cc2C1=O", "Potency": "39.8 µM [fluorescent] (active)"},
      {"smiles": "CC(C)(C)c1cc(/C=C2\\SC(=N)NC2=O)cc(C(C)(C)C)c1O", "fluorescence, % of triamterene": "0.477%"},
      {"smiles": "CSc1ccc2c(c1)N(CCC1CCCCN1C)c1ccccc1S2", "note": "(stereo not given)", "Potency": "inactive"},
      {"smiles": "NC(=O)c1ccccc1N", "fluorescence, % of triamterene": "0.238%"},
      {"smiles": "CCCCCCCC/C=C\\CCCCCCCC(=O)NCc1ccc(O)c(OC)c1", "fluorescence, % of triamterene": "0.0062% [at 46 µM]"},
      {"smiles": "C=CC(=O)OCCC#N", "fluorescence, % of triamterene": "-0.0178%"},
      {"smiles": "Cc1c(C)n(Cc2ccccc2)c2ccc(C(=O)OCCN(C)C)cc12", "fluorescence, % of triamterene": "-0.212% [at 46 µM]"},
      {"smiles": "CC(COC(=O)c1ccccc1)OC(=O)c1ccccc1", "note": "(stereo not given)", "fluorescence, % of triamterene": "0.157%"},
      {"smiles": "Cc1oc(-c2ccccc2)nc1CCOc1ccc(C[C@H](Nc2ccccc2C(=O)c2ccccc2)C(=O)O)cc1", "fluorescence, % of triamterene": "-0.272%"},
      {"smiles": "CN1CCN(C2Cc3ccccc3Sc3ccc(Cl)cc32)CC1", "note": "(stereo not given)", "fluorescence, % of triamterene": "0.17% [at 46 µM]"},
      {"smiles": "CC(C(O)c1ccccc1)N(C)CCOC(c1ccccc1)c1ccccc1", "note": "(stereo not given)", "fluorescence, % of triamterene": "0.0025% [at 46 µM]"}
    ]}
  ]
}
